According to publication PMC7862700, “An all-to-all approach to the identification of sequence-specific readers for epigenetic DNA modifications on cytosine”:

Key:
Assay in all cases: DAPPL (digital affinity profiling via proximity ligation, sequencing); 10 mM Tris-HCl pH 7.5, 50 mM NaCl, 1 mM DTT, 4% glycerol, room temperature, 30 min; GST-TFs on glutathione beads, 16-mer random dsDNA library, 0.1% formaldehyde crosslink after washing; high values mean tight binding
[1] = target: T1, FEV (Homo sapiens, UniProt Q99581 1-238); settings: protein: recombinant; tags: N-terminal GST; dsDNA, one strand shown
T1 sequence: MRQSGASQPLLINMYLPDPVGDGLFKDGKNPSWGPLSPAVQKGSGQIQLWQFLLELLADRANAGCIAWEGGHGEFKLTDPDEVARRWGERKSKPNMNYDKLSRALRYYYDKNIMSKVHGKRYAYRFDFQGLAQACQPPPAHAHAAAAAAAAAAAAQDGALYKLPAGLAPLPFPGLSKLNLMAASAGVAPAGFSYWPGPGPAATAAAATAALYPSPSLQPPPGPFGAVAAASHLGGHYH
In short: (§1)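 Binding signal is each hexamer's read frequency for a factor divided by its frequency in the tag-only sample. The factors were GST-fused human transcription factors from yeast, captured on glutathione beads, DNA-barcoded and pooled with that sample. Pools were incubated with 200 nmole of a random double-stranded 16-mer DNA library in Tris/NaCl/DTT/glycerol buffer at room temperature for 30 min, then washed, crosslinked with 0.1% formaldehyde, proximity-ligated with BsaI/T4 ligase (1 h, 37 °C), PCR-amplified and sequenced on an Illumina NextSeq500.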

[2] = target: ETV5 (Homo sapiens, UniProt P41161 1-510); settings: protein: recombinant; tags: N-terminal GST; dsDNA, one strand shown
In short: as §1

[3] = target: HSF1 (Homo sapiens, UniProt Q00613 1-529); settings: protein: recombinant; tags: N-terminal GST; chain copies: 3; dsDNA, one strand shown
In short: as §1

[4] = target: T2, SPIC (Homo sapiens, UniProt Q8N5J4 1-248); settings: protein: recombinant; tags: N-terminal GST; dsDNA, one strand shown
T2 sequence: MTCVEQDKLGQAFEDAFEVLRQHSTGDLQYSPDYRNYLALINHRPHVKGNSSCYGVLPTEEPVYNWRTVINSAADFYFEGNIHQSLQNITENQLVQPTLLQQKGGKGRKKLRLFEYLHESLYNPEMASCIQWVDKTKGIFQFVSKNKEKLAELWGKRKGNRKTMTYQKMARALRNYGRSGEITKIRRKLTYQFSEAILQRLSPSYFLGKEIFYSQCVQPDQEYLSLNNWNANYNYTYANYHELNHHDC
In short: as §1

[5] = target: ELF4 (Homo sapiens, UniProt Q99607 1-663); settings: protein: recombinant; tags: N-terminal GST; dsDNA, one strand shown
In short: as §1

[6] = target: T3, ELK4 (Homo sapiens, UniProt P28324-2 1-405); settings: protein: recombinant; tags: N-terminal GST; dsDNA, one strand shown
T3 sequence: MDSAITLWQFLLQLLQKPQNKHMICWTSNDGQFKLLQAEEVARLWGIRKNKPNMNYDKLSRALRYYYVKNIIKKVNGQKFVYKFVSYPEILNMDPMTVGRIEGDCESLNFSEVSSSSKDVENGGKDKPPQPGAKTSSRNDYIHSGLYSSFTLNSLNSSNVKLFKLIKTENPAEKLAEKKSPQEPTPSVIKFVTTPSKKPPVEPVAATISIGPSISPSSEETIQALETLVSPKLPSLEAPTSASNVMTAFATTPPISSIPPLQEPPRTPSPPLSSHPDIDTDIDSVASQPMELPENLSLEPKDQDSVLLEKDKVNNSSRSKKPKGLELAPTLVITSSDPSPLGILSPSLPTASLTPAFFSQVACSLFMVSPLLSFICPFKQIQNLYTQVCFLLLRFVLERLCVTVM
In short: as §1

[7] = target: T4, ETV2 (Homo sapiens, UniProt O00321 1-342); settings: protein: recombinant; tags: N-terminal GST; dsDNA, one strand shown
T4 sequence: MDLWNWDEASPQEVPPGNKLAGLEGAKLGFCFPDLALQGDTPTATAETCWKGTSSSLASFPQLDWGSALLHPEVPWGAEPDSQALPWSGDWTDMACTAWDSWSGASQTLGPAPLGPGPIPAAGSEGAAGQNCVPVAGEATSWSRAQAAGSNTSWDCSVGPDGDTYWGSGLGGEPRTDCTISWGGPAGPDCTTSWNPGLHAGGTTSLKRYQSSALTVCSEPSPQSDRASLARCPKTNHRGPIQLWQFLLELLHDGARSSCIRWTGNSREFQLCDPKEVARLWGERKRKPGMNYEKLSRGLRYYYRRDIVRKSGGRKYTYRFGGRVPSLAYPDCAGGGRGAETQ
In short: as §1

[8] = target: T5, ELF3 (Homo sapiens, UniProt P78545 1-371); settings: protein: recombinant; tags: N-terminal GST; dsDNA, one strand shown
T5 sequence: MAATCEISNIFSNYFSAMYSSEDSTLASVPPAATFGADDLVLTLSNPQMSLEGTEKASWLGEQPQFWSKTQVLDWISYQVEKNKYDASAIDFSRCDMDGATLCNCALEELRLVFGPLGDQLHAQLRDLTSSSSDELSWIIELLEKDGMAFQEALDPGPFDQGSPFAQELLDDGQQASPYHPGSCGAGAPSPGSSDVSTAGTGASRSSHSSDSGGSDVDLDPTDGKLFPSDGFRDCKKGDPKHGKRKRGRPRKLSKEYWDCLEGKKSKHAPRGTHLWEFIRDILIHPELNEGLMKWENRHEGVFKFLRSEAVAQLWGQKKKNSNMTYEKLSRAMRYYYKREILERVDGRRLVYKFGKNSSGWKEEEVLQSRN
In short: as §1

[9] = target: CRX (Homo sapiens, UniProt O43186 1-299); settings: protein: recombinant; tags: N-terminal GST; dsDNA, one strand shown
In short: as §1

[10] = target: ETV1 (Homo sapiens, UniProt P50549 1-477); settings: protein: recombinant; tags: N-terminal GST; dsDNA, one strand shown
In short: as §1

[11] = target: T6, ERF (Homo sapiens, UniProt P50548 1-548); settings: protein: recombinant; tags: N-terminal GST; dsDNA, one strand shown
T6 sequence: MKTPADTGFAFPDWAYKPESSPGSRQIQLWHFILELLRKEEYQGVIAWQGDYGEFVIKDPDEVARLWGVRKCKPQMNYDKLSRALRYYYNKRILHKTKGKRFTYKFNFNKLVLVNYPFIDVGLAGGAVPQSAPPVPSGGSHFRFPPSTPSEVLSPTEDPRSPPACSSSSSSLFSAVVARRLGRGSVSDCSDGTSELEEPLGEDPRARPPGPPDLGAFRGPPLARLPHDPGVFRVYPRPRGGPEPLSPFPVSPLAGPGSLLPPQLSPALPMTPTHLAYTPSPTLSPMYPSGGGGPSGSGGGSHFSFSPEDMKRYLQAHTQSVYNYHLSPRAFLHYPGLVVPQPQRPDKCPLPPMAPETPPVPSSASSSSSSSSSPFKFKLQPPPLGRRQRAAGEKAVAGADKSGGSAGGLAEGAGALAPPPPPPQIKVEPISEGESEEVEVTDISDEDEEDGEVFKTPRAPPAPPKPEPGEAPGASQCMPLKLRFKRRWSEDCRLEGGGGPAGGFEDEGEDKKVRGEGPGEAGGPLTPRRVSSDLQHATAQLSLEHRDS
In short: as §1

[12] = target: T7, ETV3L (Homo sapiens, UniProt Q6ZN32 1-361); settings: protein: recombinant; tags: N-terminal GST; dsDNA, one strand shown
T7 sequence: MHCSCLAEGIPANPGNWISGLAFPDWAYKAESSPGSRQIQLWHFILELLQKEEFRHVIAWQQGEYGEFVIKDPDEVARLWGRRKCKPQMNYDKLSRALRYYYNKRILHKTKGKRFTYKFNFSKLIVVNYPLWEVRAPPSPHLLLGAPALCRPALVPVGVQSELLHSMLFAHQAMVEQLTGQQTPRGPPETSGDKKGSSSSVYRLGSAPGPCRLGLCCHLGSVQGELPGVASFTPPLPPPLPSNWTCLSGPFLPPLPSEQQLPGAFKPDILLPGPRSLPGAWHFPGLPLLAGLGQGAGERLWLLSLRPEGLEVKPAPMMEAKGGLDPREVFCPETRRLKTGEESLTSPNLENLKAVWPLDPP
In short: as §1

[13] = target: T8, ETS2 (Homo sapiens, UniProt P15036 1-469); settings: protein: recombinant; tags: N-terminal GST; dsDNA, one strand shown
T8 sequence: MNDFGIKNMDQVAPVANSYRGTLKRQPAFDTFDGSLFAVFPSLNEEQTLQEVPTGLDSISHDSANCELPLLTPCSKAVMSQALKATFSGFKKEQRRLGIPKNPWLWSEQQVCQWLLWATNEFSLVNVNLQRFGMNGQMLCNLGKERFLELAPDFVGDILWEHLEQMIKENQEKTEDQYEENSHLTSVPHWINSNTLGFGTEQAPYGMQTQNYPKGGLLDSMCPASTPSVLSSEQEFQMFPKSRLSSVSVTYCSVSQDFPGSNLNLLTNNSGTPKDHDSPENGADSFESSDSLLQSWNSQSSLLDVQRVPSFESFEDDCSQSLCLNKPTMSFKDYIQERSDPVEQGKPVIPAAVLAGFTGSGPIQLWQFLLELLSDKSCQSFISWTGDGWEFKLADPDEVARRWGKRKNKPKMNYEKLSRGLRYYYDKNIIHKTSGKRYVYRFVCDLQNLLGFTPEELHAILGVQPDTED
In short: as §1

[14] = target: T9, SPDEF (Homo sapiens, UniProt O95238 1-335); settings: protein: recombinant; tags: N-terminal GST; dsDNA, one strand shown
T9 sequence: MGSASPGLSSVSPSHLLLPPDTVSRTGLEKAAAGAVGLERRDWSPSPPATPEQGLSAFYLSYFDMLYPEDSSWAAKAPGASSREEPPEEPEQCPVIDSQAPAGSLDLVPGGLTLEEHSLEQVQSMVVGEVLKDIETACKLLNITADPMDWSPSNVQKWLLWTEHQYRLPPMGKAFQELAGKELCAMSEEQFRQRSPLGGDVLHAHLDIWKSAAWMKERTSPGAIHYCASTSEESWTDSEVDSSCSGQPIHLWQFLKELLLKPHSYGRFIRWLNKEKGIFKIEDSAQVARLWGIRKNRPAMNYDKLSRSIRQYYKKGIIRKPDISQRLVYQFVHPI
In short: as §1

[15] = target: T10, ETV7 (Homo sapiens, UniProt Q9Y603 1-341); settings: protein: recombinant; tags: N-terminal GST; dsDNA, one strand shown
T10 sequence: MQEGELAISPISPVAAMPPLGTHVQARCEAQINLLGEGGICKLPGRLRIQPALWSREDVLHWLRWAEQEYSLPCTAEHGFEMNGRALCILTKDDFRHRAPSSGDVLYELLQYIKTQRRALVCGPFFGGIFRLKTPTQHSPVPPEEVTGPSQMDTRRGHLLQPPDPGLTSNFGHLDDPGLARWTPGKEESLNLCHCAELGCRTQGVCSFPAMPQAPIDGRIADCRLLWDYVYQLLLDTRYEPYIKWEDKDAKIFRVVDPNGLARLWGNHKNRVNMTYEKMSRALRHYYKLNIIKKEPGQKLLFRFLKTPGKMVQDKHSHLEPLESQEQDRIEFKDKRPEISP
In short: as §1

[16] = target: T11, ELF5 (Homo sapiens, UniProt Q9UKW6-2 1-255); settings: protein: recombinant; tags: N-terminal GST; dsDNA, one strand shown
T11 sequence: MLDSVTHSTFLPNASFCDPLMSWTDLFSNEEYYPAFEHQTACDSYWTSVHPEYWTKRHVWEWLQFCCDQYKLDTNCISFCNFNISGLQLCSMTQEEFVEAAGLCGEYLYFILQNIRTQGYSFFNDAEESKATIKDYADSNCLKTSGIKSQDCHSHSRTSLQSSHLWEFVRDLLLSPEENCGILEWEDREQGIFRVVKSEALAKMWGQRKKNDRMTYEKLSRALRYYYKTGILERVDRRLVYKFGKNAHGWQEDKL
In short: as §1

[17] = target: T12, ETV3 (Homo sapiens, UniProt P41162-2 1-143); settings: protein: recombinant; tags: N-terminal GST; dsDNA, one strand shown
T12 sequence: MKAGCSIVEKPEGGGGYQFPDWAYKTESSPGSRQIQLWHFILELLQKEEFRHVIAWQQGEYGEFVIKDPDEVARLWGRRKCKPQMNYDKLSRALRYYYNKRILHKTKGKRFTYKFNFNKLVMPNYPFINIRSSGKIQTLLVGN
In short: as §1

[18] = target: ETV6 (Homo sapiens, UniProt P41212 1-452); settings: protein: recombinant; tags: N-terminal GST; dsDNA, one strand shown
In short: as §1

Sequence of HSF1 (Q00613 whole entry): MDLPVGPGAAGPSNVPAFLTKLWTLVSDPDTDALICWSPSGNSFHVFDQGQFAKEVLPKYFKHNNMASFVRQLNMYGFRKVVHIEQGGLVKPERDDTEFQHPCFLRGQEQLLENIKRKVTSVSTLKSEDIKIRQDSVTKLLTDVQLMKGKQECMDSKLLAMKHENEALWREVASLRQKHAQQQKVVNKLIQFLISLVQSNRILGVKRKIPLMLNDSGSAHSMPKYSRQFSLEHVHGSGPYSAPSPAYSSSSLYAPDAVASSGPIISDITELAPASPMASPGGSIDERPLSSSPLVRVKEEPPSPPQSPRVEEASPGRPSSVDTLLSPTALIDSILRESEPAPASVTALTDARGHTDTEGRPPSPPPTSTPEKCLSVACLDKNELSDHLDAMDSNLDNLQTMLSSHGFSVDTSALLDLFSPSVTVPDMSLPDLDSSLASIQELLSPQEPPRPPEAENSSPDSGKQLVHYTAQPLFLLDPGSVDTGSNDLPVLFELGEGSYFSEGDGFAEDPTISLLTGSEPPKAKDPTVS
Sequence of ELF4 (Q99607 whole entry): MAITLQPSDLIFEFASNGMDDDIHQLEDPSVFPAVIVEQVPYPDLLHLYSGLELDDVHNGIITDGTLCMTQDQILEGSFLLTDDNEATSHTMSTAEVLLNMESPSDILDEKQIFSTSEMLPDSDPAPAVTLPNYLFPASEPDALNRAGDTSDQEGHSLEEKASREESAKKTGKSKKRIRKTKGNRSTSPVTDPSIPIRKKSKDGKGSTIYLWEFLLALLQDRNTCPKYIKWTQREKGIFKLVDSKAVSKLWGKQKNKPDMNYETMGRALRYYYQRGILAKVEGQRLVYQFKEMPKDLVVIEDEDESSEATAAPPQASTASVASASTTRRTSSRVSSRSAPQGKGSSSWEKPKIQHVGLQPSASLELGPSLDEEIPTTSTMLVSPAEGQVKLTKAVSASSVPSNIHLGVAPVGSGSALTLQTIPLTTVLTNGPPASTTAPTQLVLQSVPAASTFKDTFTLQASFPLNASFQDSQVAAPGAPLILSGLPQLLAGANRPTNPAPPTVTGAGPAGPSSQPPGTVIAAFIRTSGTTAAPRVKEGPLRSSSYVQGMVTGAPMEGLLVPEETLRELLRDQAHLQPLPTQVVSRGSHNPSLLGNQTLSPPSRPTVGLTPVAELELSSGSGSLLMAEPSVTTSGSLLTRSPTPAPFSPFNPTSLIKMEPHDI
Sequence of ETV5 (P41161 whole entry): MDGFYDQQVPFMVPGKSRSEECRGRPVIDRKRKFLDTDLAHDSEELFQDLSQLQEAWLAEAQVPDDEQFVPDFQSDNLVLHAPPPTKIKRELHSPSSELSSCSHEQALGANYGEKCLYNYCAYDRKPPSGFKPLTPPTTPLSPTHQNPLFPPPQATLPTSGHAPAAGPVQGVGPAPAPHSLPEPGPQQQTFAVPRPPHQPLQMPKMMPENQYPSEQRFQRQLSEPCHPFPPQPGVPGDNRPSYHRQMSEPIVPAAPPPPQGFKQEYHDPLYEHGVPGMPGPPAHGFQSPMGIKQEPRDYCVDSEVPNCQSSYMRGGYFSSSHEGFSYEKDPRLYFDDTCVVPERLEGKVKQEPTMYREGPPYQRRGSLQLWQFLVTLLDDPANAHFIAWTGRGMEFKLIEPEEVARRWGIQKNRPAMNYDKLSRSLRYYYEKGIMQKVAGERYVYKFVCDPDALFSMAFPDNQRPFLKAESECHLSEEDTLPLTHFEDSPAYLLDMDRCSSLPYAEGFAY
Sequence of ETV6 (P41212 whole entry): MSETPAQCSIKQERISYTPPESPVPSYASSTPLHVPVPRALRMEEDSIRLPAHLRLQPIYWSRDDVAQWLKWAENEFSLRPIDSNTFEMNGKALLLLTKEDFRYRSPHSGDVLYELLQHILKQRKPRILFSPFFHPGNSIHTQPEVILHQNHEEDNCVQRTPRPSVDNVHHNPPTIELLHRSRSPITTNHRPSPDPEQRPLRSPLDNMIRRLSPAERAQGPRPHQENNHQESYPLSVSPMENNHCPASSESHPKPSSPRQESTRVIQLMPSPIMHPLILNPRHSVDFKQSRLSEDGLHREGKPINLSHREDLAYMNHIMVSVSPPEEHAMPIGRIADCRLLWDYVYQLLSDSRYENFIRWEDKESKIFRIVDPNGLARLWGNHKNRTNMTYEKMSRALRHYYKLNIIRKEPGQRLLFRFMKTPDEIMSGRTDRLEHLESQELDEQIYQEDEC
Sequence of CRX (O43186 whole entry): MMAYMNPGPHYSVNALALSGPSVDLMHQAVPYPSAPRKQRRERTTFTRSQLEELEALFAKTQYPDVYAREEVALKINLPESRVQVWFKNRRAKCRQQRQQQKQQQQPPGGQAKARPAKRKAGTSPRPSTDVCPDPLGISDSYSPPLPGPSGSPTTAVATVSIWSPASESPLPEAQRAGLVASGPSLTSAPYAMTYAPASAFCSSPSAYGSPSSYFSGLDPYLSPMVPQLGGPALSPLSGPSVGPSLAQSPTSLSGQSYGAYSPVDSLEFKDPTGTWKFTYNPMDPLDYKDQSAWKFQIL
Sequence of ETV1 (P50549 whole entry): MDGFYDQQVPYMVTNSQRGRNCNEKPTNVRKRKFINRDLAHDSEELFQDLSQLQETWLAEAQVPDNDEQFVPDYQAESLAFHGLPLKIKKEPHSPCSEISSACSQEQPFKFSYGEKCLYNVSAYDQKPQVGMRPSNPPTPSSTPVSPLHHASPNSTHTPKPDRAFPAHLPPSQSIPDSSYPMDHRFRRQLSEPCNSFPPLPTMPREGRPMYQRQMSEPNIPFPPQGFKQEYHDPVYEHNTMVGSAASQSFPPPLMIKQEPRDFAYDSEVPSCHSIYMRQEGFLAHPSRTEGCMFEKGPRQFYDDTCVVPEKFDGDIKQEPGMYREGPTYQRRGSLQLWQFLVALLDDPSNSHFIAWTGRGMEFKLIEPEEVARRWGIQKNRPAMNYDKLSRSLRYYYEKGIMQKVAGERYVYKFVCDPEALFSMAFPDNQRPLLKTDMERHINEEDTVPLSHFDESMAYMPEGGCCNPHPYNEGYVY

CCGCTC
binding signal [1]: 1.61 fold enrichment (6-mer frequency, TF over GST control)
binding signal [2]: 1.46 fold enrichment (6-mer frequency, TF over GST control)
binding signal [3]: 1.24 fold enrichment (6-mer frequency, TF over GST control)
binding signal [4]: 1.53 fold enrichment (6-mer frequency, TF over GST control)
binding signal [5]: 1.6 fold enrichment (6-mer frequency, TF over GST control)
binding signal [6]: 1.65 fold enrichment (6-mer frequency, TF over GST control)
binding signal [7]: 1.52 fold enrichment (6-mer frequency, TF over GST control)
binding signal [8]: 1.54 fold enrichment (6-mer frequency, TF over GST control)
binding signal [9]: 1.21 fold enrichment (6-mer frequency, TF over GST control)
binding signal [10]: 1.45 fold enrichment (6-mer frequency, TF over GST control)
binding signal [11]: 1.66 fold enrichment (6-mer frequency, TF over GST control)
binding signal [12]: 1.74 fold enrichment (6-mer frequency, TF over GST control)
binding signal [13]: 1.54 fold enrichment (6-mer frequency, TF over GST control)
binding signal [14]: 1.44 fold enrichment (6-mer frequency, TF over GST control)
binding signal [15]: 1.42 fold enrichment (6-mer frequency, TF over GST control)
binding signal [16]: 1.53 fold enrichment (6-mer frequency, TF over GST control)
binding signal [17]: 1.46 fold enrichment (6-mer frequency, TF over GST control)
binding signal [18]: 1.32 fold enrichment (6-mer frequency, TF over GST control)
